Source: PubChem BioAssay (National Center for Advancing Translational Sciences (NCATS))
Sampled rows, rich in hits. Any-hit rate of the full collection: about 11%.
ALDH1A1 block: qHTS Assay for Inhibitors of Aldehyde Dehydrogenase 1 (ALDH1A1) | Purified ALDH1A1, NADH fluorescence, propionaldehyde substrate | Potency, µM (top dose mostly 75.3 µM), for the others: at the highest dose activity, negative = inhibition, hits mostly inhibitors | 220,000 tested, 7.3% active | AID 1030, 2008; active means well fitted inhibition curve with a large enough effect, not every such curve was filed as active; inconclusive means small, poorly fitted or top-dose-only effect, or another doubt; inactive means no such curve, though single readings can be large or run the other way;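 further: potency means the concentration at half of the fitted maximal effect; plate controls were no enzyme wells and a reference inhibitor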
CBFb RUNX1 block: qHTS Assay for Compounds Blocking the Interaction Between CBF-beta and RUNX1 for the Treatment of Acute Myeloid Leukemia. Runt-related transcription factor 1 (Homo sapiens) + Core-binding factor subunit beta …. AlphaScreen CBFb-His/RUNX1-biotin binding, biochemical. Potency, µM (titrated, usually from 59.8 µM), without a hit: top-dose activity, negative = inhibition, hits mostly inhibitors. 230,000 tested, under 10 active; further: % of control where 0% means no effect
Target sequence (Q01196 whole entry, looked up): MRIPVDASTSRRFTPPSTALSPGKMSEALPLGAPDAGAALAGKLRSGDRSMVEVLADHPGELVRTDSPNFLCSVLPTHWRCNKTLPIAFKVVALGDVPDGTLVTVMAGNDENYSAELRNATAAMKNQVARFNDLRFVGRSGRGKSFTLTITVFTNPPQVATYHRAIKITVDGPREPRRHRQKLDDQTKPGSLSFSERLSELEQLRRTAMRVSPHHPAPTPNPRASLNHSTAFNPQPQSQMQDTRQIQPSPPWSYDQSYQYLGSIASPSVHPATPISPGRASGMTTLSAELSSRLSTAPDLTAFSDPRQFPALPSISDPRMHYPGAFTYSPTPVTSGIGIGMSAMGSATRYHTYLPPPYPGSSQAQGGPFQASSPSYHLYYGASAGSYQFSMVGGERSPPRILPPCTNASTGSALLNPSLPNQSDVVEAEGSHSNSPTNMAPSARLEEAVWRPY
Target sequence (Q13951 whole entry, looked up): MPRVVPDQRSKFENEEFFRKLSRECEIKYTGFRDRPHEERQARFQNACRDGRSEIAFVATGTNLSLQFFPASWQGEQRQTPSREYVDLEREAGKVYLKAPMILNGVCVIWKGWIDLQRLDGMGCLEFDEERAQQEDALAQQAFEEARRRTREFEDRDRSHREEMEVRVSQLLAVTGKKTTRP
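His-tagged CBF-beta and biotinylated RUNX1 (30 nM each) were premixed 20 min at room temperature, exposed to compound for 15 min, then given nickel-chelate and streptavidin AlphaScreen beads (50 ng each). After 90 min, AlphaScreen signal was read.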
HTT aggregate: qHTS Multiplex Assay to Identify Dual Action Probes in a Cell Model of Huntington: Aggregate Formation (GFP) | Potency, µM (series often up to 46.1 µM), inactives show at the top dose activity change, negative = inhibition, most hits filed as inhibitors | PC12 HttQ103-GFP aggregates, Acumen cytometry, 40 h | 220,000 tested, 1.1% active; further: potency means the concentration at half of the fitted maximal effect; on the % scale 0 is the no-effect control and ±100 the full control effect; nearly all actives have a fitted effect of over 60% in size
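Using laser scanning cytometry, GFP-positive aggregates were counted after lysis of PC12 cells induced with 100 nM tebufenozide to express HTT exon 1 Q103–GFP. Compounds were tested in titration.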
PNC assembly inh: High Content Assay for Compounds that inhibit the Assembly of the Perinucleolar Compartment | PC3M PTB-GFP, PNC prevalence imaging, 16 h; hits give low values | activity change (PNC), negative = inhibition, % at 10 µM | 140,000 tested, 3.1% active | AID 2417, 2010;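 active means readout at or below -70, meaning at least 70% loss of cells showing the perinucleolar compartment, a nuclear body marking cancer cells; inconclusive means readout between -30 and a set limit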;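 further: plate controls were DMSO wells for no effect and camptothecin positive control wells for full effect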
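Compounds are pinned in duplicate onto adhered PC3M cells stably expressing GFP-tagged PTB and incubated 16 h at 37 C. Cells are then fixed, nuclei stained with Hoechst, and PNC-positive cells counted.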
HPGD block: qHTS Assay for Inhibitors of HPGD (15-Hydroxyprostaglandin Dehydrogenase); 15-hydroxyprostaglandin dehydrogenase [NAD(+)] (Homo sapiens), P15428; purified HPGD, NADH fluorescence kinetic, PGE2 substrate; Potency, µM, without a hit: top-dose activity change, negative = inhibition, usual class: inhibitors; 150,000 tested, 4.3% active; AID 894, 2007; active means well fitted inhibition curve with a large enough effect, not every such curve was filed as active; inconclusive means small, poorly fitted or top-dose-only effect, or another doubt; inactive means no such curve, though single readings can be large or run the other way; further: potency means the concentration at half of the fitted maximal effect; on the % scale 0 is the no-effect control and ±100 the full control effect
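NADH formation kinetics: reaction with 30 uM PGE2 and 1 mM NAD+ (final), 20 nM enzyme, Tris-HCl pH 8 with Tween 20, after 15 min compound preincubation at room temperature. Fluorescence change, last versus first of five reads.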
HTT cytoprotect: qHTS Multiplex Assay to Identify Dual Action Probes in a Cell Model of Huntington: Cytoprotection (ATP); PC12 HTT-Q103 induced, cytoprotection, ATP luminescence, 40 h; Potency, µM (top dose mostly 56.4 µM), for inactives: cytoprotection (ATP increase), hits mostly activators; 230,000 tested, 0.14% active; further: potency means the concentration at half of the fitted maximal effect; % of control where 0% means no effect; nearly all actives have a fitted effect of over 45% in size
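Compounds were screened for protection of PC12 cells against cell death after tebufenozide induction (100 nM final) of mutant Huntingtin exon 1 (Q103) fused to GFP.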
Numbers without * were called inactive; ? = inconclusive; nt = not tested or not shown; [ ] = remark or other dose. Unless noted, the call rests on the fitted dose curve; in most records, active means well fitted curve in the direction sought with a large enough effect; inconclusive means small, poorly fitted or top-dose-only effect, or another doubt; inactive means no such curve, though single readings can be large; an effect the other way counts as inactive or inconclusive.

SMILES | ALDH1A1 block | CBFb RUNX1 block | HTT aggregate | PNC assembly inh | HPGD block | HTT cytoprotect
N/C(Cc1ccc(Cl)cc1)=N\OC(=O)c1cccc2ccccc12 | ? | ? | 9% | -1 | ? | -3%
CC(C(=O)Nc1ccccc1-c1ccccc1)N1CCN(C(=O)c2ccccc2)CC1 (configuration not stated) | 13µM* | 4% | -2%[9.22 µM] | nt | nt | -31%[10 µM]
CN1CCN(C(=S)NC(=O)c2ccc(S(=O)(=O)N3CCOCC3)cc2)CC1 | 9.5µM* | 5% | -2% | nt | nt | 17%[10 µM]
COC(=O)Cc1c[nH]c2cccc(OCC(O)CN(Cc3ccc([N+](=O)[O-])cc3)C(C)(C)C)c12 (configuration not stated) | 25µM* | -24% | 8% | ? | -21% | 5%
O=C(SCc1cccc2ccccc12)c1ccc(Cl)cc1 | -3%[13.5 µM] | nt | nt | nt | -8% | 4%[10 µM]
COc1ccc(NC(=O)N2CCCC3(CCN(C(=O)c4cnccn4)CC3)C2)cc1 | 4% | nt | nt | nt | -2% | -1%
CCOCC(=O)Nc1cc([N+](=O)[O-])ccc1OC | 22µM* | 2% | 1% | nt | nt | -1%
COC(=O)c1ccc(NC2c3ncccc3C(=O)N2Cc2cccs2)cc1 (configuration not stated) | ? | 3% | -2% | nt | nt | 19%
CCCc1nc(N2CCOCC2)c(C#N)c2c1CCCC2 | -158% | 5% | -27% | ? | ? | -37%
CCc1cc2c(nc1CC)CCN(CC/C(C)=N/O[C@@H](C)c1cn([C@H](CO)Cc3ccccc3)nn1)C2 | -1%[13.5 µM] | 2%[13.1 µM] | nt | nt | nt | -3%[10 µM]
COc1ccc(C(=O)/C=C/c2ccc(N3CCCCC3)c([N+](=O)[O-])c2)c(OC)c1 | 20µM* | ? | ? | -27 | -24% | 16%[1.9 µM]
N#Cc1c(NC(=O)c2ccccc2)sc2c1CCC2 | ? | 2% | -4%[9.22 µM] | -9 | ? | -2%
Cc1ccc(/C=C2\NC(=S)NC2=O)cc1[N+](=O)[O-] | -10% | -4% | 17% | nt | nt | nt
N/C(=N\c1nc2ccccc2o1)NC(=O)c1ccccc1Br | ? | 3% | -13%[9.22 µM] | nt | nt | -1%[10 µM]
CC(=O)Nc1ccc(SCC(=O)c2c(N)n(Cc3ccccc3)c(=O)n(C)c2=O)cc1 | nt | 1% | 1%[9.22 µM] | nt | nt | 8%[10 µM]
CN1CCN(C(=S)C(=O)Nc2ccc(Br)cc2)CC1 | 7.9µM* | -9% | 26% | nt | nt | -22%
O=C(c1csnn1)N1CCC[C@@]2(CCN(c3ccccn3)C2)C1 | 0% | nt | nt | nt | -11% | 6%
Clc1ccc(-c2nc(-c3cc4cc(Cl)ccc4o3)cs2)cc1 | nt | 22% | -9%[9.22 µM] | nt | nt | -6%[10 µM]
Cc1ccc(C2c3c(oc4cc(C)c(C)cc4c3=O)C(=O)N2CCCN2CCOCC2)cc1 (configuration not stated) | 11µM* | 1% | 5% | -5 | -6% | -11%
COc1ccc(NC(=O)N2CCc3nc(-c4ccccc4)c4c(c3C2)CO[C@@H](C)C4)cc1 | 0%[13.5 µM] | 4%[13.1 µM] | nt | nt | -5% | -13%[10 µM]
CCOC(=O)Cc1csc(-n2sc3ccccc3c2=O)n1 | 3.5µM* | -15% | 38% | 8 | 1.4µM* | -26%[10 µM]
O=C(CCCOc1ccc(Cl)cc1Cl)Nc1ccncc1 | ? | -3% | -4% | 11 | 14µM* | -4%[10 µM]
CC(NS(=O)(=O)c1ccc(CCC(=O)NCC2CCCO2)cc1)c1ccccc1 (configuration not stated) | -1% | 19% | 11% | 12 | -9% | -13%[10 µM]
CCOCCCNc1nc2c(c(=O)[nH]c(=O)n2C)n1CCCc1ccccc1 | 2% | -4% | -3% | 54 | -12% | -8%[10 µM]
COC(=O)[C@@H]1[C@@H](O)[C@]2(O)c3ccccc3O[C@]2(c2ccccc2)[C@H]1c1ccccc1 | 11%[13.5 µM] | 3%[13.1 µM] | nt | nt | nt | 13%[10 µM]
SMILES | ALDH1A1 block | CBFb RUNX1 block | HTT aggregate | PNC assembly inh | HPGD block | HTT cytoprotect
Cc1cc(C)cc(NCC(=O)Nc2c(C)cccc2C)c1 | ? | 8% | ? | -90* | -22% | 8%[10 µM]
Cc1ncc(COP(=O)(O)O)c(C)c1O | 3%[13.5 µM] | nt | nt | nt | 1% | -14%[10 µM]
CC1CCN(S(=O)(=O)c2ccc(N/N=C(/C#N)C(N)=O)cc2)CC1 | 2% | 8% | ? | -2 | -8% | -34%
Cc1ccn2cc(CCNC(=O)COc3ccccc3)nc2c1 | nt | 2% | -7%[9.22 µM] | nt | nt | 17%[10 µM]
CCCCC[C@H](O)/C=C/C1=C(C/C=C\CCCC(=O)O)C(=O)CC1 | -9% | 7% | nt | nt | -5% | ?
CC[C@H](C)[C@H](NC(=O)[C@H](CCCN=C(N)N)NC(=O)[C@H](CCCN=C(N)N)NC(=O)[C@H](CC(C)C)NC(=O)[C@H](Cc1ccccc1)NC(=O)CNC(=O)CN)C(=O)N[C@@H](CCCN=C(N)N)C(=O)N1CCC[C@H]1C(=O)N[C@@H](CCCCN)C(=O)N[C@@H](CC(C)C)C(=O)N[C@@H](CCCCN)C(=O)O | 7% | 26% | nt | nt | nt | -1%
CC[C@H](C)[C@H](NC(=O)[C@H](Cc1ccccc1)NC(=O)[C@H](CC(C)C)NC(=O)[C@H](CCSC)NC(=O)[C@H](CCC(=O)O)NC(=O)[C@H](CCC(=O)O)NC(=O)[C@H](CC(=O)O)NC(=O)[C@H](CO)NC(=O)[C@@H]1CCCN1C(=O)[C@H](CCCCN)NC(=O)[C@@H](N)[C@@H](C)O)C(=O)N[C@@H](Cc1ccc(O)cc1)C(=O)NCC(=O)N[C@@H](Cc1cnc[nH]1)C(=O)N[C@@H](Cc1ccc(O)cc1)C(=O)N[C@@H](CCCCN)C(=O)N[C@@H](CCC(N)=O)C(=O)N[C@@H](C)C(=O)N[C@H](C(=O)N[C@H](C(=O)NCC(=O)N[C@@H](CC(=O)O)C(=O)N[C@H](C(=O)N[C@@H](CC(N)=O)C(=O)N[C@H](C(=O)N[C@@H](CCC(=O)O)C(=O)N[C@@H](CCCNC(=N)N)C(=O)N1CCC[C@H]1C(=O)NCC(=O)N[C@@H](CCSC)C(=O)N[C@@H](CC(C)C)C(=O)N[C@@H](CC(=O)O)C(=O)N[C@@H](Cc1ccccc1)C(=O)N[C@H](C(=O)O)[C@@H](C)O)[C@@H](C)O)[C@@H](C)CC)C(C)C)[C@@H](C)O | nt | 6% | nt | nt | nt | nt
O=c1[nH]c(C2CCCN(S(=O)(=O)c3ccccc3)C2)nc2c1nnn2Cc1ccccc1 (configuration not stated) | 10µM* | -6% | -17% | ? | 14µM* | -8%
CCCCCCn1c(SCCCC)nc2c1c(=O)[nH]c(=O)n2C | -10% | 4% | -9% | 10 | -11% | 7%[1.9 µM]
COc1ccc(C(=O)/C=C/c2ccc(N3CCCCC3)c([N+](=O)[O-])c2)cc1 | 4.5µM* | ? | -12% | -27 | -15% | 12%[10 µM]
C[C@@H](C(=O)NCc1ccc(S(C)(=O)=O)cc1)[C@H]1C[C@]1(C)[C@H](NC(=O)OCc1ccccc1)c1ccccc1 | 6.3µM* | -3%[2.36 µM] | 14% | -9 | -19% | 18%
CCOC(=O)Cc1nnc(NC(=O)CSc2nnc3c4ccccc4n(C(C)C)c3n2)s1 | 28µM* | 0% | -7% | -17 | ? | -1%[10 µM]
CCSc1nc(-c2ccccc2)c2cc(Cl)ccc2n1 | -7% | -6% | -2% | 10 | -28% | 10%[10 µM]
CCCOc1ccc(N2C(=O)CC(N3CCCC(C(=O)N4CCCC4)C3)C2=O)cc1 (configuration not stated) | 18µM* | 1% | -6% | ? | -12% | -5%[10 µM]
CC1=C(C#N)C(NC(=O)C2CC2)(C(F)(F)F)C(=O)N1 (configuration not stated) | 0% | 5% | 0.32µM* | 7 | -7% | -55%[10 µM]
